# Screens: PubChem, several laboratories
# Many of the other results were omitted from the sample, so hits are more common in it than they were.
# PDI inh – inhibitors of human PDI, primary screen, biochemical, turbidity, single point, plate reader | AID 588391, 2011 | Protein disulfide-isomerase (Homo sapiens), P07237 | PDI insulin aggregation turbidity, A650, 90 min | inhibition, % at 10 µM | hit rate 0.052% among 350,000;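 active = mean inhibition across replicates of 30% or more, whatever share of single replicates reach that level; inconclusive = mean inhibition below 30% while every single replicate reaches 30%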
# ARNT-TACC3 inh – disruptors of ARNT/TACC3 protein interaction, primary screen, biochemical, AlphaScreen, single concentration | AID 623870, 2012 | AlphaScreen His-ARNT PAS-B/GST-TACC3 binding, luminescence; TACC3 fragment carries E629A point mutation | inhibition, % at 9.99 µM | hit rate 0.66% among 390,000 | Transforming acidic coiled-coil-containing protein 3 (Homo sapiens), Q9Y6A5;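 active = mean inhibition of replicates at least 50% and at least half of replicates each reaching 50%; inconclusive = half or more replicates reach 50% but mean below 50%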;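 also: 0% = complete ARNT plus TACC3 wells and 100% = ARNT alone without TACC3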
# ALR inh – inhibitors of human ALR sulfhydryl oxidase, primary screen, biochemical, H2O2 detection, HRP-luminol luminescence, single point; purified ALR, DTT oxidation; AID 485317, 2010; hit rate 3.8% among 290,000; inhibition, % (no concentration beside the values); FAD-linked sulfhydryl oxidase ALR (Homo sapiens), P55789;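 active = mean replicate inhibition above about 79%, with every replicate also reaching it, limit read from the data; inconclusive = only one of the two criteria met; inactive = mean below limit and not every replicate reaching it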
# Target sequence (P55789 whole entry, looked up): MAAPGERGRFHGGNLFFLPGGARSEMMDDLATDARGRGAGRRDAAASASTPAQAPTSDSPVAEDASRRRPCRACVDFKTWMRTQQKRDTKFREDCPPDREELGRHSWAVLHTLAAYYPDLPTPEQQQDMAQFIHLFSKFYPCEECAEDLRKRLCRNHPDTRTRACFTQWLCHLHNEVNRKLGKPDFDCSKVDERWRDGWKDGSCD
# PglD DTNB – C. jejuni PglD acetyltransferase inhibitors, primary screen, biochemical, DTNB colorimetric, single point; UDP-N-acetylbacillosamine N-acetyltransferase PglD (Campylobacter jejuni); purified PglD enzyme, DTNB colorimetric CoA detection; inhibition, % at 12.5 µM; hit rate 0.098% among 360,000; in the data active = inhibition above about 16%, passing the limit was not always enough; inconclusive = no clear call, values can overlap the other calls
# NRP1-CendR mod – modulators of CendR peptide binding to NRP-1, primary screen, biochemical, fluorescence polarization, uHTS. AID 602438, 2012. inhibition, % at 25 µM. Neuropilin-1 (Homo sapiens), O14786. hit rate 0.85% among 360,000. FAM-RPARPAR peptide binding to NRP-1;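 active = inhibition or corrected inhibition above about 18%, plus a signal ratio from 0.5 to 1.5, limit read from the data, passing the limit was not always enough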
# ERp5 inh – inhibitors of ERp5-driven insulin aggregation, primary screen, biochemical, turbidity, absorbance 650 nm, single point; Protein disulfide-isomerase A6 (Homo sapiens), Q15084; 90 min; inhibition, % at 9.99 µM; hit rate 0.05% among 350,000;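 active = mean replicate inhibition above about 25%, with every replicate also reaching it, limit read from the data, passing the limit was not always enough; inconclusive = only one of those two criteria met; inactive = neither criterion met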
# Target sequence (Q15084 whole entry, looked up): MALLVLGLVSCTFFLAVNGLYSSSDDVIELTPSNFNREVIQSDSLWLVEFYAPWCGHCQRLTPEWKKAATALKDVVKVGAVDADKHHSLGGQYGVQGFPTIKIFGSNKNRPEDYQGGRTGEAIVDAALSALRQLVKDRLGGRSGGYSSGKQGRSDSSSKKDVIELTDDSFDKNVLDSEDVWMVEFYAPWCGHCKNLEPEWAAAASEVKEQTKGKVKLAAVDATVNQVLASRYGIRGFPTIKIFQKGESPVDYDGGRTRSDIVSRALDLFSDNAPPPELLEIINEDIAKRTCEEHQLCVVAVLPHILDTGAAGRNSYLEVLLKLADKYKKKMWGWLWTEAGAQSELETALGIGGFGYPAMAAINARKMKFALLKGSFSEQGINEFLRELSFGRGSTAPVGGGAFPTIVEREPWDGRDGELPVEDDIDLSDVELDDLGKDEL
# * = called active by the depositor; u = inconclusive; x = not tested or not shown; ! = not confirmed by another sample.
SMILES,PDI inh,ARNT-TACC3 inh,ALR inh,PglD DTNB,NRP1-CendR mod,ERp5 inh
CCOc1ccc(/C=N/OCC(=O)Nc2ccc3c(c2)OCO3)cc1,-4,-5,-5,-11,32*,-1
COc1ccc(-c2n[nH]c(=S)n2CC(C)C)cc1,-2,-3,88*,1,-4,x
Cc1ccc(S(=O)(=O)Nc2ccc3c(c2)C(=O)N([C@H](C)CO)C[C@@H](C)[C@@H](CN(C)C(=O)Nc2c(C)noc2C)O3)cc1,x,-5,x,4,x,3
CC(C)(C)c1cc[n+](-c2[nH]c(=O)sc2/C=N/NC(=O)c2ccccc2[O-])cc1,2,18,x,-7,27*,-1
Cc1ccc2nc(-c3ccc(O)c(O)c3)cn2c1,-2,7,99*,-32,-5,4
O=C(Nc1ccc2c(c1)[C@@H]1C[C@@H](CC(=O)N3CCOCC3)O[C@H](CO)[C@@H]1O2)NC1CCCC1,x,-2,x,1,x,-4
CNC[C@H]1Oc2c(NC(=O)c3cnccn3)cccc2C(=O)N([C@@H](C)CO)C[C@H]1C,x,-2,x,2,x,-5
CN1c2ccc(-c3ccc(C#N)cc3)cc2[C@H]2[C@H](CCN2C(=O)C2CCCCC2)[C@@H]1CO,x,-13,x,1,x,0
O=C(C1=C(O)C(=O)N(c2nccs2)C1c1ccccc1)c1cc2ccccc2o1 (centres undefined),6,1,96*,2,131,1
COc1ccc(-c2cc(C)no2)cc1S(=O)(=O)NCc1cccc(C)c1,-2,0,1,2,36*,-2
N#C[C@H]1[C@@H](c2ccc(C3=CCCCC3)cc2)[C@H](CO)N1C(=O)NC1CCCCC1,x,18,x,0,x,-7
CS(=O)(=O)N1CCCCN2[C@@H](CO)[C@H](c3ccc(C#Cc4ccccn4)cc3)[C@@H]2C1,x,16,x,4,x,3
O=C(NCCN1CCOCC1)C12CC3CC(C1)CC(c1ccccc1)(C3)C2,2,-1,-9,x,44*,-6
CCC(C)NC(=O)c1cnn2c1NC(c1cccs1)CC2C(F)(F)F (centres undefined),2,x,-4,-3,22*,x
Cc1ccc(CS/C(Nc2ccccc2C)=C(\C#N)C(=O)NCc2ccco2)c(C)c1,5,-7,99*,5,-8,x
CCC(C)(NC=O)C(=O)Nc1c(C)cccc1C (centres undefined),4,5,x,x,26*,1
O=C(C[C@H]1C[C@H]2c3cc(NC(=O)C4CCOCC4)ccc3O[C@H]2[C@H](CO)O1)NC1CCCC1,x,-5,x,-3,x,5
c1ccc(CNc2ccccn2)cc1,6,-4,2,-4,-4,5
CCC(=C(c1ccc(O)cc1)c1ccc(OCCN(C)C)cc1)c1ccccc1,-5,x,x,-4,1,0
COc1ccc(C(=O)N2CCN=C2SCc2cccnc2)c(OC)c1,-9,-9,100*,2,-3,7
Cc1ccc(Nc2nnc(SCc3cc(=O)n4cc(C)ccc4n3)s2)cc1,-11,-1,99*,6,17,0
COc1cccc(OCC(O)CN2CCN(c3ccccc3)CC2)c1 (centres undefined),-10,3,96*!,-4,5,3
COC(=O)c1ccc(C2C(C#N)=C(N)Oc3cc(N)ccc32)cc1 (centres undefined),-6,-4,97*,-2,-15,7
COc1cc(CNc2ccc(N3CCCC3)cc2)cc(Cl)c1OC,-4,4,19,x,-6,-8
Cc1ccc(S(=O)(=O)n2nc(OC(=O)c3ccccc3C)cc2N)cc1,-4,-10,x,12,-6,1
SMILES,PDI inh,ARNT-TACC3 inh,ALR inh,PglD DTNB,NRP1-CendR mod,ERp5 inh
COc1ccc(NC(=O)N(C)C[C@@H]2Oc3ccc(NC(=O)c4ccncc4)cc3C(=O)N([C@H](C)CO)C[C@H]2C)cc1,x,6,x,2,x,6
CN1C(c2ccc(F)cc2)=CS/C1=C(/C#N)c1nnc(N2CCOCC2)n1-c1ccccc1,-2,x,98*,x,9,-2
CC1=CC(c2ccc(Cl)cc2)n2nc(NS(=O)(=O)c3ccc(C)cc3)nc2N1 (centres undefined),9,-5,96*,-3,-21,x
CCOC(=O)c1[nH]c2ccccc2c1NC(=S)Nc1cccc(C)c1,-2,7,98*,4,5,5
Cc1ccc(NC2CCCN(C(=O)c3ccc4nccnc4c3)C2)cc1C (centres undefined),3,-4,98*,0,43*,-15
CCCNC(=O)N1C[C@H](O)COC[C@H]2O[C@H](CC(=O)NCc3ccc(Cl)c(Cl)c3)CC[C@@H]21,x,8,x,2,x,0
CN=c1scc(-c2ccccc2Br)n1/N=C/c1ccc[nH]1,x,x,5,x,x,x
O=C(Nc1nc2ccccc2[nH]1)c1ccc(Cl)c(S(=O)(=O)N2CCCC2)c1,16,25,48,x,34*,x
Cc1ccc2c(C)c(C(=O)Nc3ccc(S(=O)(=O)Nc4onc(C)c4C)cc3)oc2c1,4,8,97*,-3,4,-8
CN1C(=O)c2cc(NC(=O)C3CC3)ccc2OC[C@H]2O[C@H](CC(=O)NCCN3CCCC3)CC[C@@H]21,x,-6,x,1,x,3
O=Cc1ccc(O)c(O)c1,1,1,99*,2,-1,2
CC(=O)Nc1ccc2c(c1)OCCO2,-3,x,x,x,1,x
Brc1ccc2cccnc2c1,-3,1,x,10,-8,x
Cc1ccc(NC(=O)CSCC(=O)NC2(C)CCS(=O)(=O)C2)cc1 (centres undefined),-9,4,99*,-3,-4,1
N=C1C(c2nc3ccccc3s2)=C(O)CN1Cc1ccco1,0,-1,98*,7,-5,x
COc1ccc(N2CCN(C(=O)c3ccc(CS(=O)Cc4ccc(Cl)cc4)o3)CC2)cc1 (centres undefined),-11,9,-1,5,7,0
CCOC(=O)c1nnn(-c2nn3nnnc3c3ccccc23)c1C,-7,2,98*,-1,0,x
CCS(=O)(=O)N1CCN(c2ccccc2)CC1,0,-4,56,6,1,-2
CCn1c(C)nc2cc(C(=O)N/N=C/c3ccc(N4CCOCC4)cc3)ccc21,2,-3,91*,x,-26,2
NS(=O)(=O)c1ccc(NC(NC(=O)c2cccnc2)C(Cl)(Cl)Cl)cc1 (centres undefined),-7,-7,1,-3,-5,3
O=C(NC1CCCC1)N[C@H]1CC[C@@H](CC(=O)N2CCOCC2)O[C@H]1CO,x,21,x,1,x,2
C/C(=N\Nc1ccc2nncn2n1)c1ccccn1,3,x,-2,-6,-6,2
